Screening results (PubChem BioAssay)
Mtb FBA inh – inhibitors of M. tuberculosis fructose-bisphosphate aldolase; purified M. tuberculosis FBA, fluorescence read-out; inhibition, % at 1 µM; actives 2.3% (n = 360,000); AID 588726; in the data active = inhibition above about 27%;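 note: 0% = vehicle and 100% = reference inhibitor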
Rv3671c inh – Rv3671c (M. tuberculosis) protease inhibition. P9WHR9. inhibition, % at 5.96 µM. actives 0.048% (n = 320,000). AID 2606; in the data active = inhibition above about 38%;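 note: extracellular domain of Rv3671c used as enzyme; 0% = enzyme with DMSO and 100% = no enzyme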
Target sequence (P9WHR9 whole entry, looked up, the tested form may be a part): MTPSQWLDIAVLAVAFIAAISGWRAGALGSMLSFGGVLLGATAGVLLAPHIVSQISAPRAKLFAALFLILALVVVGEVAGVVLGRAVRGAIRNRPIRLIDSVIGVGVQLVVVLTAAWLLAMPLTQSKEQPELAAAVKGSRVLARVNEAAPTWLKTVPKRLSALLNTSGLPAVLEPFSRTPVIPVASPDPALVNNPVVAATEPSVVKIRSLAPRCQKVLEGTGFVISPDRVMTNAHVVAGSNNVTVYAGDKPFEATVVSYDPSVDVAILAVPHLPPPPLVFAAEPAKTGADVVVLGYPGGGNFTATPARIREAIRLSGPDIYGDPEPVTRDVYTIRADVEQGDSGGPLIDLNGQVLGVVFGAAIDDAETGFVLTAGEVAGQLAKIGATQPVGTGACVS
BH1578 lux ind – inducers of Vibrio cholerae quorum light production without autoinducers | V. cholerae BH1578 lux reporter, luminescence, 6 h | activation, % at 18.7 µM | actives 0.16% (n = 350,000); in the data active = activation mostly above about 9.7%, no sharp cut-off
GDH-TPI inh – GDH-TPI coupled enzyme inhibition counter-screen; inhibition, % at 4.8 µM; actives 1.2% (n = 360,000); GDH-TPI coupled enzyme counterscreen, NADH absorbance; in the data active = inhibition above about 30%;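 note: 0% = DMSO wells and 100% = wells lacking the enzyme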
UGM FP inh – inhibitors of M. tuberculosis UDP-galactopyranose mutase; P9WIQ1; purified UGM, fluorescence polarization probe displacement; inhibition, % at 10 µM; actives 0.06% (n = 320,000); in the data active = inhibition above about 10%, passing the limit was not always enough
RecA intein inh – inhibitors of M. tuberculosis RecA intein splicing; inhibition, % (test concentration not listed); actives 0.75% (n = 290,000); cell-free RecA intein splicing, fluorescence; P9WHJ3; AID 2221; in the data active = inhibition above about 30%;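 note: 0% = vehicle wells and 100% = reference inhibitor control wells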
* = called active by the depositor; i = inactive; . = no result shown; + = active, no number. Compounds with a hit are over-represented: about 4.1% of the library has one in this group of screens.

SMILES	Mtb FBA inh	Rv3671c inh	BH1578 lux ind	GDH-TPI inh	UGM FP inh	RecA intein inh
Cc1ccc(S(=O)(=O)CC(CN2CCOCC2)N2CCOCC2)cc1 (centres undefined)	-3	2	0	7	1	-7
O=C(COC(=O)c1cccc(F)c1)Nc1ccc(Cl)cn1	-2	-2	0	6	0	.
CCCCCOC(=O)c1c(N)n(CCOC)c2nc3ccccc3nc12	+	-90	0	23	2	-134
c1ccc(-c2ccc(-c3cn4c(n3)CCC4)cc2)cc1	158*	4	1	0	1	7
O=C(N/N=C/c1ccncc1)c1cc2c(ccc3ccccc32)o1	3	-15	i	47*	-1	-4
CCn1cc(/C=C(\NC(=O)c2ccccc2F)C(=O)NCCCn2ccnc2)c2ccccc21	-5	5	i	33*	0	0
O=C(N/N=C/c1c(Cl)nc2ccccn2c1=O)c1cccnc1	17	-3	i	31*	-1	4
NC(Cc1ccc(F)cc1)c1csc(Nc2ccc(C(F)(F)F)cn2)n1 (centres undefined)	2	.	-1	-3	.	.
C=CCn1c(=N)c(C(=O)NCCCOC)cc2c(=O)n3ccccc3nc21	+	-3	0	12	2	-373
O=C(NCc1cccnc1)c1cc(C2CCCCN2S(=O)(=O)c2ccc(F)cc2F)on1 (centres undefined)	0	.	i	-9	.	.
Cc1ccc2nc(-c3ccc(N)cc3)sc2c1	+	3	0	25	-3	1
c1coc(-c2nc3nc4ccccc4nc3n2CC2CCCO2)c1 (centres undefined)	+	-7	i	22	-3	-57
Cc1noc(C)c1S(=O)(=O)Nc1ccccc1Oc1ccccc1	-5	-3	0	4	0	6
O=C(O)c1ccc(/C=N/NC(=O)c2cc3ccccc3cc2O)cc1	-8	12	i	41*	1	.
COc1ccc(COC(=O)N/N=C/c2cccs2)cc1	-4	-7	8	13	-1	6
Cc1noc(C)c1C(=O)Nc1nc2ccccc2s1	-2	.	i	13	.	.
Cc1ccc(S(=O)(=O)/N=C2/NC(=O)/C(=C/c3ccccc3)S2)cc1	-1	-7	0	34*	2	.
CSc1nc2nccc(-c3ccc(-c4ccccc4)cc3)n2n1	153*	-21	-1	20	1	2
CC1(C(=O)Nc2ccc3nc[nH]c3c2)CCN1C(=O)C1(c2ccccc2)CCCC1 (centres undefined)	2	.	i	8	.	.
COC(=O)Cc1c(C)c2ccc(OCC(=O)N(C)C)cc2oc1=O	138*	1	i	20	0	3
N#CC1=C2Sc3ccccc3N2CCCC1=O	-2	-15	i	34*	1	0
CSc1ccccc1N=CC1=C(O)CC(C)(C)CC1=O	1	1	18*	23	-1	6
O=C1N=C(N2CCCC2)S/C1=C\c1ccccc1	-4	-3	i	54*	5	0
CCN(CC)CCCNc1oc(-c2cccc(Cl)c2)nc1C#N	134*	3	0	0	2	0
CC(NC(=O)C1CCN(S(=O)(=O)c2cccc3nonc23)CC1)c1ccccc1 (centres undefined)	-7	3	-4	14	-1	2
SMILES	Mtb FBA inh	Rv3671c inh	BH1578 lux ind	GDH-TPI inh	UGM FP inh	RecA intein inh
CCc1ccc2oc(-c3ccc(OC)cc3)cc(=Nc3cccc(C(=O)O)c3)c2c1	+	-5	0	22	1	8
CCCNC(=O)C1(C)CCN(C(=O)c2ccc3c(c2)CCO3)C1 (centres undefined)	4	.	-10	9	.	.
N#CC1(CCCN2CCCCC2)c2ccccc2CCc2ccccc21	0	6	i	-9	-1	.
CCN1CCc2c(OCC(=O)Nc3ccc(C)cc3)cccc2C1=O	1	2	i	4	5	1
C[C@H](CO)N1C[C@H](C)[C@H](CN(C)Cc2ccncc2)OCc2ccccc2-c2c(n(C)c3ccccc23)C1=O	1	.	0	3	.	.
CCNC(=O)Nc1ccc2c(c1)c(=O)n(C)n2Cc1ccc(Cl)cc1	+	.	0	11	.	.
O=C(NCCc1ccccc1)c1cc(=O)c2ccccc2o1	-2	0	0	0	-2	-1
CC(=O)c1ccccc1NCC(=O)Nc1ccc(C)cc1	1	-6	0	4	0	-12
Cc1cc(=S)[nH]c(=S)[nH]1	-1	-6	-1	35*	2	-3
O=C(NCc1cccs1)C1CC(=O)N(Cc2ccccc2)C1 (centres undefined)	6	-4	0	9	0	.
CNc1cnc(-c2ccc(C(=O)N3CCOCC3)cc2)cn1	+	.	i	16	.	.
COc1cc(OC)c(C(=O)Nc2cc(S(=O)(=O)N3CCOCC3)ccc2N2CCN(C)CC2)cc1OC	1	.	i	11	.	.
S=c1nc(-c2ccccc2)n(CCCn2ccnc2)c2c1CCCC2	1	1	0	41*	3	1
COc1c(OC(C)=O)ccc(/C=C/c2ccc3ccccc3n2)c1[N+](=O)[O-]	-1	-5	2	43*	-1	.
COc1ccc(-n2nc(C(=O)NCC(=O)NCc3ccc(F)cc3)c3ccccc3c2=O)cc1OC	3	-73	0	-1	2	-2
CC(CCN1C(N(C)C)=NC[C@@H]1C)c1ccccc1 (some centres undefined)	3	5	i	-1	-2	.
CC1(C)CC[C@]2(C(=O)O)CC[C@]3(CO)C(=CCC4[C@@]5(C)C[C@H](O)[C@H](O)[C@@](C)(C(=O)O)C5CC[C@]43C)[C@@H]2C1 (some centres undefined)	6	6	-1	6	-4	.
N#CC(c1ccccc1)C(CC(=NO)c1ccccc1)c1ccccc1 (centres undefined)	0	.	i	9	.	.
CCNC(=S)N/N=C/c1ccc(OCc2ccc(C(=O)OC)cc2)cc1	2	-3	-1	33*	4	1
COc1cccc(OC)c1C(=O)NC(=S)NNC(=O)[C@H]1C[C@@H]1c1ccccc1	-1	7	2	5	5	7
Cc1ccc(C(=O)N/N=C/C=C/c2ccccc2)o1	6	0	0	52*	-1	1
O=c1c2ccccc2[nH]c2ccc(F)cc12	156*	-4	0	5	1	-180
CCOC(=O)c1cc2c(=O)n3ccccc3nc2n(C(C)C)c1=NC(=O)c1ccco1	+	-8	i	4	1	-188
